Reference: paper doi:10.1101/2024.03.05.583629

These sequences were tested against pT7_6His-AlfaTag-HOXD13 (human, UniProt P35453 263-343) (assay: PADIT-seq). Conditions: dsDNA, one strand shown.
pT7_6His-AlfaTag-HOXD13, sequence (P35453 263-343): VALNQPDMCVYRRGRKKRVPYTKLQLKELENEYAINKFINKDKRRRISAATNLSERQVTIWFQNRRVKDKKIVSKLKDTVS

Sequence	binding signal
CTCGAGGATATCAAGATCTGGCCTCGGCTTTTTACGAGGAACCTCTAGCTAGCCGACTCACTATAGGGATAATCGCCCTGAGCAAAGACC	3.37 ± 0.0866 log2FC
CTCGAGGATATCAAGATCTGGCCTCGGCCTGATAAAAGGAACCTCTAGCTAGCCGACTCACTATAGGGATAATCGCCCTGAGCAAAGACC	1.73 ± 0.0914 log2FC
CTCGAGGATATCAAGATCTGGCCTCGGCGCGTACGCGGGAACCTCTAGCTAGCCGACTCACTATAGGGATAATCGCCCTGAGCAAAGACC	-1.05 ± 0.139 log2FC
CTCGAGGATATCAAGATCTGGCCTCGGCCTTTTATACGGAACCTCTAGCTAGCCGACTCACTATAGGGATAATCGCCCTGAGCAAAGACC	2.32 ± 0.0734 log2FC
CTCGAGGATATCAAGATCTGGCCTCGGCTCTCCACGCGGAACCTCTAGCTAGCCGACTCACTATAGGGATAATCGCCCTGAGCAAAGACC	-0.925 ± 0.119 log2FC
CTCGAGGATATCAAGATCTGGCCTCGGCTTTTTAACGGGAACCTCTAGCTAGCCGACTCACTATAGGGATAATCGCCCTGAGCAAAGACC	1.89 ± 0.0968 log2FC
CTCGAGGATATCAAGATCTGGCCTCGGCAGACTAAAAGGAACCTCTAGCTAGCCGACTCACTATAGGGATAATCGCCCTGAGCAAAGACC	-0.679 ± 0.104 log2FC
CTCGAGGATATCAAGATCTGGCCTCGGCGTAATAAAAGGAACCTCTAGCTAGCCGACTCACTATAGGGATAATCGCCCTGAGCAAAGACC	2.86 ± 0.0699 log2FC
CTCGAGGATATCAAGATCTGGCCTCGGCGTGTTAAAAGGAACCTCTAGCTAGCCGACTCACTATAGGGATAATCGCCCTGAGCAAAGACC	1.46 ± 0.0736 log2FC
CTCGAGGATATCAAGATCTGGCCTCGGCAATCTAAAAGGAACCTCTAGCTAGCCGACTCACTATAGGGATAATCGCCCTGAGCAAAGACC	-0.296 ± 0.111 log2FC
CTCGAGGATATCAAGATCTGGCCTCGGCCTTTTAAACGGAACCTCTAGCTAGCCGACTCACTATAGGGATAATCGCCCTGAGCAAAGACC	2.06 ± 0.0696 log2FC
CTCGAGGATATCAAGATCTGGCCTCGGCTGGTTAAAAGGAACCTCTAGCTAGCCGACTCACTATAGGGATAATCGCCCTGAGCAAAGACC	1.48 ± 0.0798 log2FC
CTCGAGGATATCAAGATCTGGCCTCGGCGTTTTAGGGGGAACCTCTAGCTAGCCGACTCACTATAGGGATAATCGCCCTGAGCAAAGACC	1.59 ± 0.0927 log2FC
CTCGAGGATATCAAGATCTGGCCTCGGCTTTTTAACTGGAACCTCTAGCTAGCCGACTCACTATAGGGATAATCGCCCTGAGCAAAGACC	1.56 ± 0.107 log2FC
CTCGAGGATATCAAGATCTGGCCTCGGCTTTTTAGACGGAACCTCTAGCTAGCCGACTCACTATAGGGATAATCGCCCTGAGCAAAGACC	-0.513 ± 0.133 log2FC
CTCGAGGATATCAAGATCTGGCCTCGGCGTTTTACTGGGAACCTCTAGCTAGCCGACTCACTATAGGGATAATCGCCCTGAGCAAAGACC	2.76 ± 0.0911 log2FC
CTCGAGGATATCAAGATCTGGCCTCGGCCCGCCACGCGGAACCTCTAGCTAGCCGACTCACTATAGGGATAATCGCCCTGAGCAAAGACC	-1.05 ± 0.125 log2FC
CTCGAGGATATCAAGATCTGGCCTCGGCCGCCCAGGCGGAACCTCTAGCTAGCCGACTCACTATAGGGATAATCGCCCTGAGCAAAGACC	-0.81 ± 0.134 log2FC
